Mcl1-Bid inh: disrupts binding of human Mcl-1 to Bid peptide; Q07820; TR-FRET Mcl-1/Bid-Dy647 peptide binding, 1536-well; inhibition, % at 21.7 µM; 220,000 tested, 0.97% active;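 active = compounds that cut the binding signal by more than half at the single screening dose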;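 note: His-tagged Mcl-1 with europium anti-His antibody binding Bid BH3 peptide; 0% = Mcl-1 plus peptide wells and 100% = peptide-only wells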
Target sequence (Q07820 whole entry, looked up): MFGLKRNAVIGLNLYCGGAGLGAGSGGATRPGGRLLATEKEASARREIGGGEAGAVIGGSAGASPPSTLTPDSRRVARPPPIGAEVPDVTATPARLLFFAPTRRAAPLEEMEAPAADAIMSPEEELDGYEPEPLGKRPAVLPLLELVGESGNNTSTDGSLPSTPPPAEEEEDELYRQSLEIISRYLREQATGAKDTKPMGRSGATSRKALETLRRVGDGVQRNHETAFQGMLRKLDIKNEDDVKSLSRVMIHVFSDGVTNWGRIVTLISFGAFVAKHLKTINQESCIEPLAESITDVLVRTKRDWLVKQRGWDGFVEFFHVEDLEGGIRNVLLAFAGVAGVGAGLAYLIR
Bcl-xL primary: blocks human Bcl-xL binding to Bim BH3 peptide; Q07817; GST-Bcl-xL / FITC-Bim BH3 peptide fluorescence polarization; inhibition, % at 10.9 µM; 320,000 tested, 0.7% active; AID 2129;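 active = inhibition above the mean of all tested compounds plus 3 SD, cutoff set per campaign, cut at about 30% in these data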;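 note: 0% = DMSO wells and 100% = unlabeled Bim-BH3 peptide competitor; inhibitors lower millipolarization by displacing the labeled peptide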
GLD-1 TGE inh: GLD-1-TGE RNA interaction inhibition (C. elegans); inhibition, % at 5.96 µM; purified GLD-1 + fluorescein TGE RNA, fluorescence polarization; 320,000 tested, 0.44% active;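 active = percent inhibition above a per-plate cutoff, the plate mean of test compounds plus 3 SD, cut at about 30% in these data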;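 note: 0% = DMSO wells with GLD-1 and probe and 100% = wells lacking GLD-1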
Bim-Mcl-1: human Bim-Mcl-1 interaction inhibition. 190,000 tested, 0.1% active. Q07820. inhibition, % at 10 µM. Bead-based flow cytometry, Bim peptide-Mcl-1 binding; in the data active = inhibition above about 40%;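 note: 0% = no compound tracer wells and 100% = peptide blocker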
Mcl1 Noxa PPI: Mcl-1/Noxa interaction inhibition; 220,000 tested, 1.5% active; TR-FRET Mcl-1/Noxa peptide binding, 2 h; inhibition, % at 21.7 µM; AID 1022;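 active = compounds that cut the protein-peptide binding signal by more than 50% relative to plate controls in a single-dose test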;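 note: His-tagged Mcl-1 with rhodamine Noxa BH3 peptide and terbium anti-His antibody; 0% = Mcl-1 plus Noxa peptide wells and 100% = peptide-only wells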
MCL1-BIM inh: MCL1-BIM-BH3 interaction inhibition (human); GST-MCL1 / FITC-Bim-BH3 fluorescence polarization; inhibition, % at 10.9 µM; 320,000 tested, 0.68% active;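 active = inhibition above the mean inhibition of all tested compounds plus 3 SD, set per campaign, cut at about 40% in these data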;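 note: 0% = DMSO wells and 100% = unlabeled Bim-BH3 peptide control; higher means more loss of mP so more displacement of Bim peptide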
Active calls of the source: *; nt = no result given. Only some compounds are listed: those with a hit (about 2.3% of all), similar ones and a draw of the others.

SMILES	Mcl1-Bid inh	Bcl-xL primary	GLD-1 TGE inh	Bim-Mcl-1	Mcl1 Noxa PPI	MCL1-BIM inh
COc1ccc(CNC(=O)[C@@H](NC(=O)C2CCN(C(=O)[C@@H](N)CC(C)C)CC2)C(C)C)cc1	nt	3.4	-4.2	nt	nt	0.6
CCOc1ccc(OCC(=O)Nc2ccc(S(=O)(=O)Nc3cc(C)nc(C)n3)cc2)cc1	2.1	2.5	1.0	-4.0	68.4*	1.6
CC1CCC(=C(C#N)c2nc(-c3cc4ccccc4oc3=O)cs2)CC1 (stereo unspecified)	-16.0	3.7	-4.0	0.0	10.5	5.3
Cc1ccc(C)n1-c1cccc(C(=O)O)c1	88.4*	25.7	14.4	13.0	98.9*	70.7*
Cc1ccc(Cn2c(=N)c(C(=O)NCc3ccco3)cc3c(=O)n4ccccc4nc32)cc1	3.1	14.7	-0.9	-1.0	79.7*	22.2
COc1cc(C(=O)OCC(=O)NCCC2=CCCCC2)ccc1OCC(C)C	nt	-1.5	-1.8	nt	nt	-3.6
CCOc1ccc(N2C(=O)/C(=C\c3ccc(O)c(OC)c3)S(=O)(=O)C2c2cccc([N+](=O)[O-])c2)cc1 (stereo unspecified)	33.7	0.3	1.9	2.0	71.5*	1.1
CC(C)c1ccc(/C=N/NC(=O)c2ccccc2Cl)cc1	-2.8	1.0	3.2	45.0*	20.2	-2.5
O=C(CSc1nnc(-c2ccc(Cl)cc2)o1)N1CCOCC1	nt	5.9	1.4	nt	nt	3.0
O=c1c(N=Nc2ccc(O)cc2)c(-c2ccccc2)[nH]n1-c1ccc([N+](=O)[O-])cc1	59.6*	-2.5	9.4	0.0	71.1*	-3.6
Cc1cc(C)nc(NCCO)n1	5.2	4.6	-0.8	-1.0	10.6	-0.3
Cc1cc(NS(=O)(=O)c2ccc(NC(=O)COc3ccc(Br)cc3)cc2)nc(C)n1	nt	7.5	14.3	nt	nt	-2.5
OC(COCc1ccccc1)CN1CCN(Cc2ccc3c(c2)OCO3)CC1 (stereo unspecified)	8.7	1.2	0.3	-1.0	55.1*	-4.8
Cc1ccc(C2C(C(=O)c3cc4ccccc4o3)=C(O)C(=O)N2CCN2CCOCC2)cc1 (stereo unspecified)	nt	1.6	3.3	nt	nt	-7.1
CC(C)/C=C/C(=O)N1CCCC(N2CCN(c3ccccc3F)CC2)C1 (stereo unspecified)	nt	4.7	5.1	nt	nt	7.1
CN(CCc1ccccc1)C(=O)c1cccc(NC(=O)Cc2cccc([N+](=O)[O-])c2)c1	nt	nt	7.8	nt	nt	nt
Cc1cc(C=O)c(C)n1-c1cccc(C(=O)O)c1	-44.6	1.2	-1.7	0.0	19.5	-2.8
O=C(NCc1ccco1)c1cccn2c(=O)c3cc4ccccc4cc3nc12	93.8*	nt	nt	3.0	47.2	nt
COC(=O)c1c(NC(=O)/C=C/C(=O)O)sc(Cc2ccccc2)c1C	-8.9	5.9	0.2	-5.0	14.2	0.8
Cc1ccc(NC(=O)CN2C(=O)S/C(=C/c3ccc(-c4cccc(C(=O)O)c4)o3)C2=O)cc1	-31.1	nt	nt	2.0	83.0*	nt
COC(=O)C1=CO[C@@H](C)[C@H]2CN3CCc4c([nH]c5ccccc45)[C@@H]3C[C@H]12	nt	2.1	7.9	nt	nt	-10.0
COc1cccc(/C=C2\SC(=S)N(CCCC(=O)NC3=NCCS3)C2=O)c1	nt	2.7	0.4	nt	nt	3.7
O=c1[nH]c(-c2ccccc2Cl)nc2c1sc(=S)n2-c1ccccc1	88.9*	nt	nt	1.0	44.3	nt
Cc1nn(Cc2ccccc2)c(C)c1NC(=O)CSc1nc(C2CC2)nc2c1cnn2-c1ccccc1	62.6*	0.4	10.4	0.0	3.5	3.0
Cc1ccc(C(=O)NNc2c3ccccc3nc3ccccc23)cc1	11.8	16.1	7.1	nt	81.2*	17.0
SMILES	Mcl1-Bid inh	Bcl-xL primary	GLD-1 TGE inh	Bim-Mcl-1	Mcl1 Noxa PPI	MCL1-BIM inh
SC(COCc1ccccc1)CN1CCN(Cc2ccc3c(c2)OCO3)CC1 (stereo unspecified)	-55.0	10.0	0.7	-1.0	-5.0	7.1
CSc1nnc2ccc(-c3cccs3)nn12	-4.9	3.9	8.1	42.0*	2.7	-5.1
Cc1nc(-c2ccc(S(=O)(=O)Nc3ccc(Br)cc3F)cc2)co1	nt	6.5	0.2	nt	nt	-1.8
CCOC(=O)Cn1c2ccccc2n2nc(CCC(=O)O)c(=O)nc12	-7.2	2.6	-0.4	-2.0	3.3	-6.2
c1ccc(Nc2c(-c3ccco3)nc3ccccn23)cc1	-40.4	6.6	-3.5	-4.0	17.5	5.9
CN(C)c1ccc(NC(=O)CSc2nc(N)c(C(=O)Nc3ccc(N(C)C)cc3)s2)cc1	-40.7	9.5	-6.7	1.0	72.9*	9.2
